Only some compounds are listed: those with a hit (about 2.9% of all), similar ones and a draw of the others.
B2AR ag = activates human beta-2 adrenergic receptor causing internalization. P07550. Am2.2-beta2AR cells, FAP receptor internalization, flow cytometry. response, % (concentration not given with the values). actives 0.43% (n = 340,000);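 active means response above a set limit, near 3 SD of response in nonfluorescent compounds, cut at about 42% in these data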
GRK2 aptamer HTS = blocks RNA aptamer binding to human GRK2 | bead flow cytometry, FAM-aptamer displacement from GRK2 | inhibition of aptamer binding, % at 10 µM | actives 0.59% (n = 330,000);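 active means inhibition of aptamer binding above 40%, roughly 3 SD of noise, on plates passing a quality check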;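 further: median bead fluorescence of bound FAM aptamer so fluorescent compounds give negative values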
Target sequence (P25098 whole entry, looked up): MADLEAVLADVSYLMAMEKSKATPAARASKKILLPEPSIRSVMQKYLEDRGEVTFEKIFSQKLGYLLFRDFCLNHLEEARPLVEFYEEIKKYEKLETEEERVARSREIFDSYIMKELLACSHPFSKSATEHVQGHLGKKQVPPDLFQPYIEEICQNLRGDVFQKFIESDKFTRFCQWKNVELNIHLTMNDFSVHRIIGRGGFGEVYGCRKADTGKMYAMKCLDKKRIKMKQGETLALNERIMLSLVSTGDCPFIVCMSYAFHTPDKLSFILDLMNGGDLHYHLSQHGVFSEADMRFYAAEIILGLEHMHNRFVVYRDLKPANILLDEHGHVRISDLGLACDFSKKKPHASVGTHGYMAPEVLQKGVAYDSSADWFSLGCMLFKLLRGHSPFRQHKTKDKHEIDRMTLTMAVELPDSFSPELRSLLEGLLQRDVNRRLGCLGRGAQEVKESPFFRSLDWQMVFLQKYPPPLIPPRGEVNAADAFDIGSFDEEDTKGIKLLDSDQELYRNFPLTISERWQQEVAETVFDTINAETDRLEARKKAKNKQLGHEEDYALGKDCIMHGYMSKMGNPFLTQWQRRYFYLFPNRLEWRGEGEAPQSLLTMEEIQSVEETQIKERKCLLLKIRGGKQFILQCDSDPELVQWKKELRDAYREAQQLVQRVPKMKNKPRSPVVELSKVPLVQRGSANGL
MEKK3 PB1 HTS = modulators (inhibitors or enhancers) of MEK5 binding to human MEKK3 PB1 domain; binding response (% of control), % at 10 µM; bead-based flow cytometry, Alexa488-MEK5 binding to MEKK3; actives lie on both sides; 0 = blocked by unlabeled MEK5, 100 = vehicle; actives 1.4% (n = 290,000);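 active means binding response more than 3 SD above or below the average of its plate-row segment, actives on both sides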;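 further: Alexa488 bead fluorescence after subtracting the streptavidin-only scavenger bead signal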
MEKK2wt PB1 HTS = raises or lowers MEK5 binding to wildtype human MEKK2 PB1 domain | bead flow cytometry, Alexa488-MEK5 binding to MEKK2 WT; actives lie on both sides | actives 1.1% (n = 290,000) | binding response (% of control), % at 10 µM | AID 1531 | Q9Y2U5; in the data active means binding response below about 67% or above about 130%
MEKK2 mut-MEK5 = signal of MEK5 binding to mutant human MEKK2 PB1 domain; bead flow cytometry, Alexa488-MEK5 binding to MEKK2 mutant; percent response, % at 10 µM; actives 0.35% (n = 290,000); in the data active means percent response above about 24%, passing the limit was not always enough
MEKK2wt confirm = raises or lowers MEK5 binding to wildtype human MEKK2, retest | shares compounds with MEKK3 PB1 HTS | bead flow cytometry, Alexa488-MEK5 binding to MEKK2 WT; actives lie on both sides | binding response (% of control), % at 10 µM | actives 2.4% (n = 5,900); in the data active means binding response below about 16% or above about 210%; inactive means in between
MEKK2mut confirm = signal of MEK5 binding to mutant human MEKK2, retest; actives 2% (n = 5,900); AID 1893; shares compounds with MEKK3 PB1 HTS; percent response, % at 10 µM; bead flow cytometry, Alexa488-MEK5 binding to MEKK2 mutant; in the data active means percent response mostly above about 71%, no sharp cut-off; inactive means mostly below about 38%;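 further: higher means compound restores mutant binding toward wildtype level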
MEKK3 confirm = MEKK3-MEK5 PB1 inhibition, single concentration confirmation; binding response (% of control), % at 10 µM; shares compounds with MEKK3 PB1 HTS; bead flow cytometry, Alexa488-MEK5 binding to MEKK3; active compounds read low; actives 1.8% (n = 5,900);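 active means binding response below 72% of control, or above a set upper limit, though filed actives all read lower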;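 further: lower values mean stronger disruption of MEK5 binding to MEKK3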
A number is an active result; [ ] = dose if it differs, or a comment.

Results for CCCCN(C(=O)Nc1ccc(OCC)cc1)C1CCN(C(C)=O)CC1 ?
B2AR ag: inactive; GRK2 aptamer HTS: inactive; MEKK3 PB1 HTS: inactive; MEKK2wt PB1 HTS: -1.0[inhibitor]; MEKK2 mut-MEK5: inactive; MEKK2wt confirm: inactive; MEKK2mut confirm: inactive; MEKK3 confirm: inactive

Results for O=C(CSc1nnc2ccccn12)NC(=O)c1ccccc1Cl ?
B2AR ag: inactive; GRK2 aptamer HTS: inactive

Results for O=[N+]([O-])c1ccc(-c2nc(Nc3cccc(O)c3)c3ccccc3n2)cc1 ?
B2AR ag: inactive; GRK2 aptamer HTS: inactive; MEKK3 PB1 HTS: inactive; MEKK2wt PB1 HTS: 146; MEKK2 mut-MEK5: inactive; MEKK2wt confirm: inactive; MEKK2mut confirm: inactive; MEKK3 confirm: inactive

How did COCCNC(=O)Cn1cc(S(=O)(=O)N2CCN(c3ccccc3F)CC2)c2ccccc2c1=O do in these assays?
B2AR ag: inactive; GRK2 aptamer HTS: inactive; MEKK3 PB1 HTS: inactive; MEKK2wt PB1 HTS: inactive; MEKK2 mut-MEK5: inactive

What do the screens show for `COc1ccc(-c2cc(=O)oc3cc(OCC(=O)NCC4CCC(C(=O)O)CC4)ccc23)cc1` (configuration not stated)?
B2AR ag: inactive; GRK2 aptamer HTS: inactive; MEKK3 PB1 HTS: inactive; MEKK2wt PB1 HTS: inactive; MEKK2 mut-MEK5: inactive

Results for O=C(Nc1ccc(Cl)c(Cl)c1)Nc1cc(S(=O)(=O)N2CCOCC2)ccc1N1CCCC1 ?
B2AR ag: inactive; GRK2 aptamer HTS: inactive; MEKK3 PB1 HTS: inactive; MEKK2wt PB1 HTS: inactive; MEKK2 mut-MEK5: inactive

Results for CCN(CC(=O)NC(C)(C)C)C(=O)CCl ?
B2AR ag: inactive; GRK2 aptamer HTS: inactive; MEKK3 PB1 HTS: 136; MEKK2wt PB1 HTS: inactive; MEKK2 mut-MEK5: inactive; MEKK2wt confirm: inactive; MEKK2mut confirm: inactive; MEKK3 confirm: inactive

Results for CC(=O)Nc1ccc(S(=O)(=O)Nc2cccc(NC(=O)c3ccco3)c2)cc1 ?
B2AR ag: inactive; GRK2 aptamer HTS: inactive; MEKK3 PB1 HTS: 45[inhibitor]; MEKK2wt PB1 HTS: inactive; MEKK2 mut-MEK5: inactive; MEKK2wt confirm: inactive; MEKK2mut confirm: inactive; MEKK3 confirm: inactive

How did Cc1sc(N/N=C/c2ccco2)nc1-c1ccccc1 do in these assays?
B2AR ag: inactive; GRK2 aptamer HTS: inactive; MEKK3 PB1 HTS: 131; MEKK2wt PB1 HTS: inactive; MEKK2 mut-MEK5: inactive; MEKK2wt confirm: inactive; MEKK2mut confirm: inactive; MEKK3 confirm: inactive

What do the screens show for `CCC(C)[C@H](N)C(=O)NC[C@H]1CC[C@H](C(=O)N[C@@H](Cc2ccccc2)C(=O)O)CC1` (some centres not stated)?
B2AR ag: inactive; GRK2 aptamer HTS: inactive; MEKK3 PB1 HTS: inactive; MEKK2wt PB1 HTS: inactive; MEKK2 mut-MEK5: inactive

Results for Cc1ccc(S(=O)(=O)N(C)CC(=O)O/N=C(\N)c2cccc(Br)c2)cc1 ?
B2AR ag: inactive; GRK2 aptamer HTS: inactive; MEKK3 PB1 HTS: inactive; MEKK2wt PB1 HTS: inactive; MEKK2 mut-MEK5: inactive

How did Cn1c(Cc2ccc(Cl)cc2)nnc1SCC(=O)NC1CC1 do in these assays?
B2AR ag: inactive; GRK2 aptamer HTS: inactive; MEKK3 PB1 HTS: inactive; MEKK2wt PB1 HTS: inactive; MEKK2 mut-MEK5: inactive

What do the screens show for `Cc1oc2ccccc2c1CNC(=O)N(C)C`?
B2AR ag: inactive; GRK2 aptamer HTS: inactive; MEKK3 PB1 HTS: inactive; MEKK2wt PB1 HTS: inactive; MEKK2 mut-MEK5: inactive

Results for Cc1ccccc1OCCC(=O)NNC(=O)COc1cccc(F)c1 ?
B2AR ag: inactive; GRK2 aptamer HTS: inactive

Results for COCCn1c(N)c(N(Cc2ccccc2)C(=O)COc2ccc(F)cc2Cl)c(=O)[nH]c1=O ?
B2AR ag: inactive; GRK2 aptamer HTS: inactive

Results for COc1ccc(NC(=O)Nc2nc3c(s2)CCCC3)cc1 ?
B2AR ag: inactive; GRK2 aptamer HTS: inactive; MEKK3 PB1 HTS: 136; MEKK2wt PB1 HTS: inactive; MEKK2 mut-MEK5: inactive; MEKK2wt confirm: inactive; MEKK2mut confirm: inactive; MEKK3 confirm: inactive

Results for CCOP(=O)(c1ccccc1)C(O)c1ccc(Br)cc1 (configuration not stated) ?
B2AR ag: inactive; GRK2 aptamer HTS: inactive; MEKK3 PB1 HTS: 134; MEKK2wt PB1 HTS: inactive; MEKK2 mut-MEK5: inactive; MEKK2wt confirm: inactive; MEKK2mut confirm: inactive; MEKK3 confirm: inactive

What do the screens show for `Cc1sc(NC(=O)c2ccccc2)c(C(c2ccccn2)N2CCN(CCO)CC2)c1C` (configuration not stated)?
B2AR ag: inactive; GRK2 aptamer HTS: inactive; MEKK3 PB1 HTS: 140; MEKK2wt PB1 HTS: inactive; MEKK2 mut-MEK5: inactive; MEKK2wt confirm: 1.0[inhibitor]; MEKK2mut confirm: inactive; MEKK3 confirm: 2.0

What do the screens show for `CN1CCCN(C(=O)CSc2ccccc2)CC1`?
B2AR ag: inactive; GRK2 aptamer HTS: inactive; MEKK3 PB1 HTS: inactive; MEKK2wt PB1 HTS: inactive; MEKK2 mut-MEK5: inactive

Results for CN(C)CCCN(C(=O)c1ccc(C(=O)c2ccccc2)cc1)c1nc2cc3c(cc2s1)OCCO3 ?
B2AR ag: inactive; GRK2 aptamer HTS: inactive; MEKK3 PB1 HTS: inactive; MEKK2wt PB1 HTS: 166; MEKK2 mut-MEK5: 27; MEKK2wt confirm: inactive; MEKK2mut confirm: inactive; MEKK3 confirm: inactive

Results for CC(Sc1nnc(Cc2ccc3c(c2)OCO3)o1)C(N)=O (configuration not stated) ?
B2AR ag: inactive; GRK2 aptamer HTS: inactive; MEKK3 PB1 HTS: 133.0; MEKK2wt PB1 HTS: inactive; MEKK2 mut-MEK5: inactive; MEKK2wt confirm: inactive; MEKK2mut confirm: inactive; MEKK3 confirm: inactive

What do the screens show for `Cc1c(C(=O)N2CCc3ccccc3C2)oc2ccccc12`?
B2AR ag: inactive; GRK2 aptamer HTS: inactive; MEKK3 PB1 HTS: inactive; MEKK2wt PB1 HTS: inactive; MEKK2 mut-MEK5: inactive

How did O=C(C[n+]1ccc(-c2cc(C(=O)Nc3cccc(C(F)(F)F)c3)c3ccccc3n2)cc1)c1cccc([N+](=O)[O-])c1 do in these assays?
B2AR ag: inactive; GRK2 aptamer HTS: inactive; MEKK3 PB1 HTS: inactive; MEKK2wt PB1 HTS: 158; MEKK2 mut-MEK5: inactive; MEKK2wt confirm: inactive; MEKK2mut confirm: 99; MEKK3 confirm: inactive

What do the screens show for `C#CCOCCOCCOCCNc1nc(N2CCN(C(=O)[C@H]([C@@H](C)CC)n3cc([C@@H](N)CO)nn3)CC2)nc(N2CCN(C(=O)[C@H](Cc3ccc(O)cc3)n3cc([C@@H](N)C(C)CC)nn3)CC2)n1` (some centres not stated)?
B2AR ag: inactive; MEKK3 PB1 HTS: inactive; MEKK2wt PB1 HTS: inactive; MEKK2 mut-MEK5: inactive

What do the screens show for `COc1ccc(-c2cc(C(F)(F)F)n3nc(C(=O)NCc4ccco4)c(Cl)c3n2)cc1`?
B2AR ag: inactive; GRK2 aptamer HTS: inactive; MEKK3 PB1 HTS: inactive; MEKK2wt PB1 HTS: 30[inhibitor]; MEKK2 mut-MEK5: inactive; MEKK2wt confirm: inactive; MEKK2mut confirm: inactive; MEKK3 confirm: inactive

Results for O=C(CCSCc1cccc(Cl)c1)NCCc1ccccc1 ?
B2AR ag: inactive; GRK2 aptamer HTS: inactive; MEKK3 PB1 HTS: 134.0; MEKK2wt PB1 HTS: inactive; MEKK2 mut-MEK5: inactive; MEKK2wt confirm: inactive; MEKK2mut confirm: inactive; MEKK3 confirm: inactive

Screening data from PubChem BioAssay.
